# Compounds without any hit were thinned out: in the full panel of roughly 83,000, 20% have a hit.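 Negative percent growth values reflect cell death: -40 means 40% of the cells present at the start died, and -100 means all died.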 Unmarked numbers belong to inactive results. Calls of active or inactive are those of the source. The calls were made as follows: active = growth percent below 10; inactive = the rest.
# Test system: HL-60(TB) leukemia
# Assay: NCI-60 one-dose screen, 48 h (100 = growth as untreated, 0 = no growth, -100 = all killed)
# Conditions: 10 µM unless noted
row,SMILES,growth
1,C=CCOc1cccc(/C=C2\SC(=Nc3ccc(O)cc3)NC2=O)c1,-16.8% (active)
2,COc1cc2c(Nc3ccc(NC(=O)Nc4ccc(Cl)c(C(F)(F)F)c4)c(Cl)c3)ncnc2cc1OCCCN1CCN(C)CC1,-56.4% (active)
3,Cc1ccc(Cl)cc1NC(=O)c1cc2ccccc2cc1O,-49.5% (active)
4,C=C(c1ccc(C(=O)O)c(F)c1)c1cc2c(cc1C)C(C)(C)C=CC2(C)C,86.3%
5,COc1ccc(Oc2nc(Nc3ccc(N4CCOCC4)nc3)ncc2NC(=O)c2cc(OC)cc(OC)c2)cc1,75%
6,COc1cc(-c2cc3cc(O)ccc3oc2=O)cc(OC)c1OC,85%
7,C#Cc1ccc(NC(=O)Cc2ccc(/C=C/C(=O)c3nccn3C)cc2)cc1,16.5%
8,CC(C)c1ccc(C(=O)OCCCl)cc1,85.5%
9,CC(C)(C)c1ccc(N2CSC(=S)N(c3ccc(C(C)(C)C)cc3)C2)cc1,92.7%
10,O=[N+]([O-])c1ccc(N2CCN=N2)cc1,84.4%
11,O=C(/C=C/c1ccc([N+](=O)[O-])cc1)c1ccccc1,35.1%
12,Cc1cccc2nc3c(n12)C(=O)C(=O)c1ccccc1-3,77.4%
13,O=C(/C=C/c1cc(CN2CCOCC2)c(O)c2ncccc12)c1cc(CN2CCOCC2)c(O)c2ncccc12,22%
14,CCc1c2c(nc3ccc(OC(=O)N4CCC(N5CCCCC5)CC4)cc13)-c1cc3c(c(=O)n1C2)COC(=O)[C@]3(O)CC,-14% (active)
15,COc1cc(NCC(O)CN(CC(C)C)CC(C)C)c2ncccc2c1 (stereo not given),62.7%
16,CCN1C(=O)CC(SC2CC(=O)N(CC)C2=O)C1=O (stereo not given),79.9%
17,COc1ncc2cc1NS(=O)(=O)c1cccc(c1)C(=O)NCC1=CC=C(S1)c1ncnc3c1SC2=C3C,-10.8% (active)
18,O=C(O)CCC(=O)c1ccc(C2CCCCCC2)cc1,107%
19,O=C(/C=C(O)/C=C/c1ccc(SC(F)(F)F)cc1)/C=C/c1ccc(SC(F)(F)F)cc1,81.9%
20,COc1ccc(NC(=O)c2ccc3c(c2)nc(-c2cc4ccccc4[nH]c2=O)n3-c2cc(C(C)(C)C)[nH]n2)cc1,96.8%

row,SMILES,growth
1,C=C1C(=O)O[C@H]2[C@H]1CC/C(COC(=O)c1ccccc1)=C\CC[C@@]1(C)O[C@@H]21,-59.5% (active)
2,CCN1C(=O)C2(Nc3ccccc3S2)c2cc(C)ccc21 (stereo not given),118%
3,O=c1c2c3c(sc2nc(N/N=C/c2cn(-c4ccccc4)nc2-c2ccc(Cl)cc2)n1Cc1ccccc1)CCCC3,-32.4% (active)
4,O=C(N/N=C/c1cc2ccccc2n2nnnc12)Nc1ccccc1,91.8%
5,Cc1cc(=O)c2c(C)ccc(C)c2[nH]1,96.7%
6,O=C(CC12CC3CC(CC(C3)C1)C2)NCCOCCOCCOCCNC(=O)c1cc2c(o1)C(=O)c1ccccc1C2=O,-7.22% (active)
7,Cc1cccc(N=Nc2cccc(C)c2)c1,125%
8,COc1cc2nc(-c3ccc(Cl)cc3)cc(OCCCN3CCC(O)CC3)c2cc1OC,32.9%
9,CCc1cccc(C)c1NC(=O)c1sc2nc3c(cc2c1N)CCCCC3,-10.5% (active)
10,COc1ccccc1C(OC(C)=O)OC(C)=O,87%
11,COc1ccc(C(=O)C(CN(C)C)c2ccc(OC)cc2)cc1 (stereo not given),36%
12,CC(C)CSc1nc(-c2ccc(F)cc2)c(C#N)c(N2CCCCC2)n1,101%
13,CC(=O)C1CCC2C3CC(C)=C4CC(O)CCC4(C)C3CCC12C (stereo not given),98.7%
14,C#Cc1cccc(Nc2ncnc3ccc(NC(=O)c4ccccc4)cc23)c1,71.9%
15,CC1(C)[C@@H](NOCCCN)CC[C@]2(C)[C@H]3C(=O)C=C4[C@@H]5C[C@](C)(C(=O)O)CC[C@]5(C)CC[C@@]4(C)[C@]3(C)CC[C@@H]12,-31.3% [100 µM] (active)
16,COc1ccc2c(c1)C=C1CSCC3=Cc4cc(OC)ccc4OC13O2,-5.12% (active)
17,c1ccc(OCc2nnc(-c3ccc(Oc4ccccc4)cc3)o2)cc1,99.6%
18,O=C(Nc1ccc(N=Nc2ccccc2)cc1)c1cccc2ccccc12,11.8%
19,Nc1c(C(=O)Nc2ccccn2)sc2nc3c(cc12)CCCCC3,-9.45% (active)
20,NC(=O)c1cc(Cl)ccc1NC(=O)COc1ccccc1,-0.779% (active)
